High-throughput results: PubChem, National Center for Advancing Translational Sciences (NCATS)
GLS inhibitor = inhibitors of human glutaminase (GLS) | Potency, µM (titrated, usually from 45.5 µM), actives largely listed as inhibitors | actives 0.21% (n = 410,000) | O94925 | GLS enzymatic activity, qHTS titration
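Enzyme dispensed in phosphate buffer (45 mM, pH 8.2, 0.02% Tween-20), compounds pinned in, then 1 mM L-glutamine solution and the glutamate oxidase–HRP–Amplex Red mix added; fluorescence read immediately and again after 30 min at room temperature.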
IDH1 R132H inh = blocks human mutant IDH1 R132H enzyme; O75874; IDH1-R132H enzyme, NADPH consumption, diaphorase/resazurin fluorescence; Potency, µM (series often up to 76.6 µM), hits mostly inhibitors; actives 0.093% (n = 390,000); AID 602179; further: nearly all actives have a fitted effect of over 65% in size
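IDH1-R132H (0.5 ug/mL dispensed) in pH 7.5 Tris buffer was preincubated 30 min with compound, then given a substrate mix of 0.016 mM NADPH and 2 mM alpha-KG for 80 min at room temperature; remaining NADPH was read by diaphorase/resazurin fluorescence.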
TrxR1 substrate = substrates of rat thioredoxin reductase 1 | O89049 | purified TrxR1 substrate turnover, NADPH consumption readout | Potency, µM (highest dose often 114 µM) | actives 0.01% (n = 390,000); further: nearly all actives have a fitted effect of over 50% in size
Target sequence (O89049 whole entry, looked up): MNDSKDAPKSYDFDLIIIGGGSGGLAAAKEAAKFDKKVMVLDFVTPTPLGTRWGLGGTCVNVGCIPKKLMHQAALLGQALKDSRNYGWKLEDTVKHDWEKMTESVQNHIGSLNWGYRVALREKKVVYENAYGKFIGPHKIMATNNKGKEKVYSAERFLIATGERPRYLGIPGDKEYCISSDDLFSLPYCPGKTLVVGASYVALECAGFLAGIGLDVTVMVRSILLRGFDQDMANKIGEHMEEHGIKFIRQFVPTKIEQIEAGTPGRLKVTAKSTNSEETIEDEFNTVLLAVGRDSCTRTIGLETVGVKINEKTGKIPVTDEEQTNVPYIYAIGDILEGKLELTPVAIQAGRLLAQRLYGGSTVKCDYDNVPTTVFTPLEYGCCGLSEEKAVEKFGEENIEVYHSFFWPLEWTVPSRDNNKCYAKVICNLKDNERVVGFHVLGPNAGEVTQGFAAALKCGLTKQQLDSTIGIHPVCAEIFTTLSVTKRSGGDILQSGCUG
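Rat TrxR1, dispensed at 90 nM, was prereduced with 400 uM NADPH (final) for 5 min at ~22 deg C, then incubated with compound 15 min before 400 uM selenite. A first-read NADPH fluorescence drop versus no-compound background flagged substrates.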
LDHA inh = blocks human lactate dehydrogenase A; purified LDHA, NADH/diaphorase-resazurin fluorescence; hits give low values; actives 0.15% (n = 480,000); activity change, % (values are at about 110 or 230 µM); AID 1347041; P00338; in the data active means activity change below about -30%; inconclusive means mostly about -25% to -30%
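Human LDH5 (2 nM) was incubated with 0.06 mM NADH and 0.2 mM pyruvate for 5 min at room temperature in Tris pH 7.4. Remaining NADH was coupled through diaphorase/resazurin, and resorufin fluorescence was read at 0 and 20 min.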
PKM2 activator = activators of human pyruvate kinase M2 | P14618 | purified PKM2, Kinase-Glo ATP luminescence, activation; response scale: 0% is enzyme alone, no compound | Potency, µM (doses to about 57.5 µM), hits mostly activators | actives 0.34% (n = 260,000) | AID 1631; further: nearly all actives have a fitted effect of over 55% in size
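ATP formation by purified human PK-M2, quantified via coupled luciferase luminescence after 1 h at room temperature with 0.1 mM ADP and 0.5 mM PEP final.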
rTrxR1 inhibitor = blocks rat thioredoxin reductase 1. Potency, µM (top dose mostly 114 µM), usual class: inhibitors. actives 1% (n = 390,000). O89049. AID 588453. recombinant rTrxR1, NADPH fluorescence consumption, selenite substrate; further: nearly all actives have a fitted effect of over 65% in size
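Rat TrxR1 (90 nM in the dispensed reagent) was pre-reduced with 400 uM NADPH for 5 min at room temperature, then incubated with compound for 15 min. After 400 uM selenite was added, NADPH fluorescence (Ex 340/Em 450 nm) was followed for 8 min.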
Each line names hits and unclear results; the compound was inactive in the other large screens; ! = a repeat was not active. The list is not random: actives were taken first. Their share in the collection is about 1.4%. Unless noted, the call rests on the fitted dose curve; in most records, active means well fitted curve in the direction sought with a large enough effect; inconclusive means small, poorly fitted or top-dose-only effect, or another doubt; inactive means no such curve, though single readings can be large; an effect the other way counts as inactive or inconclusive.

CCONC(=O)C(NC(=O)c1ccc(Cl)cc1)C(C)CC (stereo not given)	none (no result: GLS inhibitor, IDH1 R132H inh, TrxR1 substrate, PKM2 activator, rTrxR1 inhibitor)
Cc1cc(C)nc(NN2C(=O)C=CC2=O)n1	rTrxR1 inhibitor 7.94µM (no result: PKM2 activator)
COc1cccc(Oc2nnnn2-c2ccccc2)c1	none (no result: GLS inhibitor)
CC(CN1c2ccccc2Sc2ccccc21)N(C)C (stereo not given)	rTrxR1 inhibitor 11.9µM!
C#CCOCCOCCOCCNc1nc(N2CCN(C(=O)[C@H]([C@@H](C)CC)n3cc([C@@H](N)CC(C)C)nn3)CC2)nc(N2CCN(C(=O)[C@H](CCCCN)n3cc([C@@H](N)C(C)CC)nn3)CC2)n1 (stereo not given in full)	none
O=C(O)c1cc(Cl)c2c(c1)OCO2	GLS inhibitor 20µM
Cc1cc(NC(=O)CNc2cc(S(=O)(=O)N3CCOCC3)ccc2Oc2ccccc2)no1	none (no result: GLS inhibitor, IDH1 R132H inh, TrxR1 substrate, PKM2 activator, rTrxR1 inhibitor)
O=C(Nc1cc([N+](=O)[O-])ccc1O)c1cccc(C(=O)Nc2cc([N+](=O)[O-])ccc2O)c1	LDHA inh -35
Cc1cccc(-n2nnnc2C2(N3CCCC3)CCCC2)c1	none (no result: GLS inhibitor, IDH1 R132H inh, TrxR1 substrate, PKM2 activator, rTrxR1 inhibitor)
CCOC(=O)c1cnc2ccc(C(=O)OC)cc2c1NCCN1CCOCC1	rTrxR1 inhibitor 44.7µM
COc1ccc(C(Nc2ccccn2)c2oc(CO)cc(=O)c2O)cc1 (stereo not given)	rTrxR1 inhibitor 8.9µM
CCS(=O)(=O)c1ncc(Cl)c(C(=O)N2CCN(c3cccc(Cl)c3)CC2)n1	rTrxR1 inhibitor 0.4µM (no result: PKM2 activator)
CCn1c2ccccc2c2cc(NC(=O)c3ccc(Br)o3)ccc21	rTrxR1 inhibitor 17.8µM
CCn1c(SCC(=O)Nc2ccc3c(c2)c2ccccc2n3CC)nnc1-c1ccco1	GLS inhibitor inconclusive, rTrxR1 inhibitor 2.82µM
Cc1cc2nc(-c3ccc(SCC(=O)N4CCN(C(=O)c5ccco5)CC4)nc3)[nH]c2cc1C	rTrxR1 inhibitor 13µM
CCCCc1nc2ccccc2c(NC(=O)CN2CCCC2)c1CCC	LDHA inh -34.8
Cc1cc(-c2csc(NC(=O)c3ccc(=O)[nH]c3)n2)c(C)n1Cc1ccco1	PKM2 activator 10µM
CCn1c2ccccc2c2cc(NC(=O)c3coc(=O)c(Br)c3)ccc21	none (no result: GLS inhibitor, IDH1 R132H inh, TrxR1 substrate, LDHA inh, rTrxR1 inhibitor)
COc1ccc(NC(=O)c2nn(-c3ccccc3C)c(=O)cc2OC)cc1	none (no result: GLS inhibitor, IDH1 R132H inh, TrxR1 substrate, PKM2 activator, rTrxR1 inhibitor)
COC(=O)CNC(c1ccccc1)c1cc(Br)ccc1NC(=O)CCN1CCOCC1 (stereo not given)	rTrxR1 inhibitor 2.2µM
COc1ccc(CNC(=O)c2nc(-c3ccccc3)oc2C)cc1OC	none (no result: GLS inhibitor, IDH1 R132H inh, TrxR1 substrate, PKM2 activator, rTrxR1 inhibitor)
CCOC(=O)c1cc2cc(C#N)ccc2[nH]1	none (no result: GLS inhibitor, IDH1 R132H inh, TrxR1 substrate, PKM2 activator, rTrxR1 inhibitor)
NNC(=O)c1ccc([N+](=O)[O-])cc1	none (no result: GLS inhibitor, IDH1 R132H inh, TrxR1 substrate, PKM2 activator, rTrxR1 inhibitor)
C#CCOCCOCCOCCNc1nc(N2CCN(C(=O)[C@H](CCCCN)n3cc([C@@H](N)C(C)CC)nn3)CC2)nc(N2CCN(C(=O)[C@H](Cc3cc4ccccc4[nH]3)n3cc([C@@H](N)CC(C)C)nn3)CC2)n1 (stereo not given in full)	rTrxR1 inhibitor 25µM
O=C(c1cc(-c2ccco2)nn1-c1cccc(Cl)c1)N1CCCCC1	PKM2 activator inconclusive, rTrxR1 inhibitor 14.1µM
CC(=O)Nc1ccc2c(C(C(=O)O)N3CCN(c4nc5c(cc4C#N)CCCC5)CC3)c[nH]c2c1 (stereo not given)	none (no result: GLS inhibitor, IDH1 R132H inh, TrxR1 substrate, PKM2 activator, rTrxR1 inhibitor)
O=C(CSc1nnc(-c2cccnc2)s1)Nc1ccccc1	PKM2 activator 14µM
C#CCOCCOCCOCCNc1nc(N2CCN(C(=O)[C@H](CCCCN)n3cc([C@@H](N)C(C)CC)nn3)CC2)nc(N2CCN(C(=O)[C@H](CCCCN)n3cc([C@@H](N)CO)nn3)CC2)n1 (stereo not given in full)	none (no result: GLS inhibitor, IDH1 R132H inh, TrxR1 substrate, LDHA inh, rTrxR1 inhibitor)
CCCC(=O)N1CCCN(C(C)C(=O)Nc2ccccc2Cl)CC1 (stereo not given)	none (no result: GLS inhibitor, IDH1 R132H inh, TrxR1 substrate, PKM2 activator, rTrxR1 inhibitor)
CCOC(=O)CNC(c1ccccc1)c1cc(Br)ccc1NC(=O)CCN1CCOCC1 (stereo not given)	PKM2 activator inconclusive, rTrxR1 inhibitor inconclusive
O=c1c2cccc(Cl)c2nc2n1Cc1ccccc1-2	GLS inhibitor 12.6µM, rTrxR1 inhibitor inconclusive
O=C(ONC(=O)C1C2C=CC(C2)C1C(=O)NOC(=O)c1ccccc1)c1ccccc1 (stereo not given)	GLS inhibitor 13µM (no result: PKM2 activator)
Fc1ccc(C2=Nc3cccc4cccc(c34)N2)cc1	rTrxR1 inhibitor inconclusive
CC1CCCCN1C(=O)COC(=O)CSc1ccc(C(N)=O)cc1[N+](=O)[O-] (stereo not given)	none (no result: PKM2 activator)
